Measurements as given in publication PMC11006913.

Target: ALX3 (Homo sapiens, UniProt O95076 139-225, L168V)
Test: PBM; 200 nM protein, PBS
Conditions: dsDNA, one strand shown

Sequence of ALX3 (Homo sapiens, UniProt O95076 139-225, L168V) (O95076 139-225 L168V): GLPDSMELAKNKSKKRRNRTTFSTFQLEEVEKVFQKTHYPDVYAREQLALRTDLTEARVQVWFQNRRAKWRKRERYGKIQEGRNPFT

Sequence | binding signal
CCTCCCAG | 7.74 upbm affinity estimate (log intensity, higher = more binding, comparable within an allelic series)
CCCCCCTC | 7.44 upbm affinity estimate (log intensity, higher = more binding, comparable within an allelic series)
AGGTGGGG | 7.85 upbm affinity estimate (log intensity, higher = more binding, comparable within an allelic series)

Target: PROP1 (Homo sapiens, UniProt O75360 56-141, F88S)
Test: PBM; 200 nM protein, PBS
Conditions: dsDNA, one strand shown

Sequence of PROP1 (O75360 56-141 F88S): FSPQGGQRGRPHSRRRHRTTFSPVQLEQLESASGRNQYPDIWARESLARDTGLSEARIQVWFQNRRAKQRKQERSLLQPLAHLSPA

Sequence | binding signal
CGGAGCCC | 6.36 upbm affinity estimate (log intensity, higher = more binding, comparable within an allelic series)
CCCCCCTC | 5.9 upbm affinity estimate (log intensity, higher = more binding, comparable within an allelic series)
AGCCGTGG | 6.72 upbm affinity estimate (log intensity, higher = more binding, comparable within an allelic series)

Target: MSX2 (Homo sapiens, UniProt P35548 130-214, F161Y)
Test: PBM; 200 nM protein, PBS
Conditions: dsDNA, one strand shown

Sequence of MSX2 (P35548 130-214 F161Y): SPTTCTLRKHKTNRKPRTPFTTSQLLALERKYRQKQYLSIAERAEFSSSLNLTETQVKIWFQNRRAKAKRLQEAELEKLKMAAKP

Sequence | binding signal
CACAATTA | 13 upbm affinity estimate (log intensity, higher = more binding, comparable within an allelic series)
TCGGGCCA | 9.51 upbm affinity estimate (log intensity, higher = more binding, comparable within an allelic series)
CGGGCCAG | 9.66 upbm affinity estimate (log intensity, higher = more binding, comparable within an allelic series)
AGTAATAA | 12.3 upbm affinity estimate (log intensity, higher = more binding, comparable within an allelic series)
GCGTCGCC | 9.49 upbm affinity estimate (log intensity, higher = more binding, comparable within an allelic series)
CGCGGGAG | 9.25 upbm affinity estimate (log intensity, higher = more binding, comparable within an allelic series)
CTCCACGC | 9.61 upbm affinity estimate (log intensity, higher = more binding, comparable within an allelic series)

Target: HOXA2 (Homo sapiens, UniProt O43364 129-215, Y150S)
Test: PBM; 200 nM protein, PBS
Conditions: dsDNA, one strand shown

Sequence of HOXA2 (Homo sapiens, UniProt O43364 129-215, Y150S) (O43364 129-215 Y150S): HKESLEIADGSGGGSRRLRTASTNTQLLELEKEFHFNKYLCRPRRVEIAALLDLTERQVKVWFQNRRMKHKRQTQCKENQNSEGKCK

Sequence | binding signal
CACGCGGG | 10.4 upbm affinity estimate (log intensity, higher = more binding, comparable within an allelic series)
ATTTGTTC | 10.8 upbm affinity estimate (log intensity, higher = more binding, comparable within an allelic series)
CGGAGCCC | 10.1 upbm affinity estimate (log intensity, higher = more binding, comparable within an allelic series)
AGGTGGGG | 10.4 upbm affinity estimate (log intensity, higher = more binding, comparable within an allelic series)
CCTGCCGC | 10.4 upbm affinity estimate (log intensity, higher = more binding, comparable within an allelic series)
CCCTGCGG | 10.5 upbm affinity estimate (log intensity, higher = more binding, comparable within an allelic series)

Target: ALX3 (Homo sapiens, UniProt O95076 139-225, N203S)
Test: PBM; 200 nM protein, PBS
Conditions: dsDNA, one strand shown

Sequence of ALX3 (Homo sapiens, UniProt O95076 139-225, N203S) (O95076 139-225 N203S): as the sequence (O95076 139-225 L168V) above, with V30L, N65S counted along it

Sequence | binding signal
CCTCCCAG | 7.72 upbm affinity estimate (log intensity, higher = more binding, comparable within an allelic series)
CCCCCCTC | 7.51 upbm affinity estimate (log intensity, higher = more binding, comparable within an allelic series)
AGGTGGGG | 7.82 upbm affinity estimate (log intensity, higher = more binding, comparable within an allelic series)

Target: HOXA2 (Homo sapiens, UniProt O43364 129-215)
Test: PBM; 200 nM protein, PBS
Conditions: dsDNA, one strand shown

Sequence of HOXA2 (Homo sapiens, UniProt O43364 129-215) (O43364 129-215): as the sequence (O43364 129-215 Y150S) above, with S22Y counted along it

Sequence | binding signal
CACGCGGG | 7.18 upbm affinity estimate (log intensity, higher = more binding, comparable within an allelic series)
ATTTGTTC | 9.22 upbm affinity estimate (log intensity, higher = more binding, comparable within an allelic series)
CGGAGCCC | 7.02 upbm affinity estimate (log intensity, higher = more binding, comparable within an allelic series)
AGGTGGGG | 7.26 upbm affinity estimate (log intensity, higher = more binding, comparable within an allelic series)
CCTGCCGC | 7.06 upbm affinity estimate (log intensity, higher = more binding, comparable within an allelic series)
CCCTGCGG | 7 upbm affinity estimate (log intensity, higher = more binding, comparable within an allelic series)
